High-throughput results from PubChem BioAssay.
AmpC nodet inh – blocks E. coli AmpC beta-lactamase in absence of detergent; AmpC nitrocefin hydrolysis, absorbance 480 nm, no detergent; P00811; 71,000 compounds, 1.8% hits; Potency, µM (series often up to 28.7 µM), for the others: at the highest dose activity change, negative = inhibition; also: % of control where 0% means no effect
Target sequence (P00811 whole entry, looked up): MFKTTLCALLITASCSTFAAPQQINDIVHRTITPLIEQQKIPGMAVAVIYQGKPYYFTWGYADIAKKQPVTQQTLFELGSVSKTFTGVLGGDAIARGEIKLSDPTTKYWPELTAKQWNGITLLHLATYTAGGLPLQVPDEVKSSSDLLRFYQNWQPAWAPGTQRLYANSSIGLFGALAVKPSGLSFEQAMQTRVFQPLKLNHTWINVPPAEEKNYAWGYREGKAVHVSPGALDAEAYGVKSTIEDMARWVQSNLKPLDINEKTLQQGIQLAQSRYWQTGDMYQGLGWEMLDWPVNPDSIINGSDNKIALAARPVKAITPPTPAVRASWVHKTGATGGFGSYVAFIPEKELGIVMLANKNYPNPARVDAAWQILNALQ
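AmpC, 20 mM phosphate pH 7.0; 15 min cpd preinc, RT; start with nitrocefin (800 uM stock); A480 kinetic read, 20 s intervals, 4 min. No-enzyme wells = negative control.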
AmpC inh det – AmpC beta-lactamase inhibition, detergent assay. P00811. purified AmpC, nitrocefin hydrolysis with detergent. Potency, µM (doses to about 28.7 µM), for the others: top-dose activity change, negative = inhibition. 71,000 compounds, 0.09% hits. AID 584; active = well fitted curve in the direction sought with a large enough effect; inconclusive = small, poorly fitted or top-dose-only effect; also: % is scaled to controls: 0 for no effect and ±100 for the full control effect
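E. coli AmpC (5.3 nM) in 20 mM phosphate pH 7.0 with 0.01% Triton X-100, preincubated 15 min RT with compound; nitrocefin (2 uL of 800 uM stock) hydrolysis followed by 480 nm absorbance every 20 s over 4 min.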
Prx2 Sm inh – blocks S. mansoni peroxiredoxin 2 enzymatic activity; S. mansoni Prx2 activity coupled to TGR/GSH (TGR is thioredoxin glutathione reductase), NADPH fluorescence loss, qHTS; Potency, µM; 65,000 compounds, 0.07% hits; AID 448
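Enzyme mix: 100 uM NADPH, 25 nM TGR, 700 uM GSH, 50 nM Prx2 in 100 mM phosphate pH 7.4, 10 mM EDTA, 0.01% Tween-20. 15 min RT with compound; NADPH/GSH added, H2O2 starts reaction; NADPH fluorescence read 8 min.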
Anthrax LT inh – inhibitors of anthrax lethal toxin internalization. Cells, anthrax lethal toxin internalization, FRET ratio (460/530). Potency, µM (titrated, usually from 40 µM), inactives show top-dose activity change, negative = inhibition, hits mostly inhibitors. 70,000 compounds, 0.67% hits; also: % is scaled to controls: 0 for no effect and ±100 for the full control effect; nearly all actives have a fitted effect of over 50% in size
Numbers without * were called inactive; ? = inconclusive; . = no result given; ! = not confirmed by another sample; [ ] = remark or other dose. An excerpt weighted towards active compounds, which were near 2.4% of everything screened. Unless noted, calls follow the shape of the full dose curve. Potency is read from the fitted curve at half-maximal effect.

SMILES	AmpC nodet inh	AmpC inh det	Prx2 Sm inh	Anthrax LT inh
O=c1[nH]c2c(s1)C(c1ccccc1)C1C3CCC(C3)C1S2 (configuration not stated)	1.6µM*	9%	>57	?
CCCn1c(C)nc2c(N3CCC(N4CCN(C)CC4)CC3)nc(C)nc21	12%	15%	.	11%
O=c1cc(-c2ccccc2Cl)c2c([nH]1)CCC2	4µM*[single pt active]	13%	>57	4%
CCNC(=O)[C@@H]1O[C@@H](n2cnc3c(NCc4ccccc4)ncnc32)[C@@H](O)[C@H]1O	2%	-3%	>57	?
Cc1sc2ncnc(Sc3nnnn3-c3ccccc3)c2c1C	7%	-2%	>57	-2%
CCn1c2ccccc2c2nnc(SCc3ccccc3)nc21	4µM*[single pt active]	12%	>57	?
Cc1nn(Cc2nc(-c3cccs3)no2)c(C)c1Br	2.5µM*[single pt active]	10%	>57	-18%
COC(=O)Cc1ccc(NC(=O)c2ccc(Br)o2)cc1	-1%	-2%	>57	-8%
CCCCSc1nc2c(cc1C#N)CCC2	-6%	-4%	>57	-13%
CCNc1nc(C)cc(COC)c1C#N	9%	11%	.	0%
O=C(Nc1c2c(nn1-c1ccc(F)cc1)CSC2)c1ccc(S(=O)(=O)N2CCOCC2)cc1	24%	-1%	>57	-6%
COCCn1c(=O)c(-c2ccc(F)cc2)nc2cnc(N3CCOCC3)nc21	10%	-1%	>57	?
CN1CCN(c2ncc3nc(-c4cccc(C#N)c4)c(=O)n(CCC#N)c3n2)CC1	60%	0%	>57	-12%
CCOC(=O)C1Cn2c(nc3c(c2=O)C(C)(C)Cc2ccccc2-3)S1 (configuration not stated)	85%	10%	.	10µM*
CC(=O)OC[C@H]1O[C@@H](O/N=C\[C@@H](C)[C@H](OCc2ccccc2)C(C)C)[C@H](OC(C)=O)[C@@H](OC(C)=O)[C@H]1OC(C)=O	.	.	.	3%[0.064 µM]
COc1ccc(CNC(=O)c2cc(-c3ccc(OC)c(OC)c3)on2)cc1	25%	-2%	>57	5%
CCN(CC)CCn1c(-c2ccccc2)nc2c(NCCOC)nc(C)nc21	26%	10%	.	-8%
CCOC(=O)CC1=NS(=O)(=O)c2ccccc2N1	0%	14%	>57	-4%
Cc1csc2nc(CSc3nncn3-c3ccccc3)c(Br)n12	0%	11%	>57	-11%
O=C(COC(=O)Cc1ccc(S(=O)(=O)N2CCOCC2)s1)NCc1ccccc1	14%	-3%	>57	-3%
Nc1c(S(=O)(=O)O)cc(S(=O)(=O)O)c2ccc(N=Nc3ccccc3)c(O)c12	-8%[5.75 µM]	-5%[5.75 µM]	>57	0%[8 µM]
N#CC1=C2SCN(Cc3ccco3)CN2C(=O)CC1c1c(F)cccc1Cl (configuration not stated)	4µM*[single pt active]	10%	>57	-11%
COc1ccc(OC)c(Nc2nc(-c3cccs3)cs2)c1	4%	13%	>57	?
O=C1Nc2ccccc2SC(c2ccccc2)C1O (configuration not stated)	13µM*[single pt active]	-6%	>57	-17%
COc1ccc(COC(=O)N/N=C2/C[C@@H](O)[C@@H](O)[C@@H]3[C@@H]4C(=O)N(Cc5ccc6c(c5)OCO6)C(=O)[C@H]4CC[C@H]23)cc1	.	.	.	4%[8 µM]
SMILES	AmpC nodet inh	AmpC inh det	Prx2 Sm inh	Anthrax LT inh
O=C(Oc1cccc(-n2cnnn2)c1)c1sc2ccccc2c1Cl	13µM*[single pt active]	-3%	>57	-6%
COC(=O)c1ccccc1NC1c2ccccc2C(=O)N1c1cccnc1 (configuration not stated)	4µM*[single pt active]	8%	>57	-9%
CC(C)Cc1cc(C(=O)NCCN2CCOCC2)no1	4µM*[single pt active]	12%	>57	-2%
CCOC(=O)N1CCN(c2c(-c3ccc(C)c(C)c3)c(=O)c2=O)CC1	14%	-1%	>57	7%
O=C1/C(=C/c2ccccc2)[C@@H](NC2CCCCC2)c2ccccc21	9%[5.75 µM]	-2%[5.75 µM]	.	4µM*
CCOC(=O)c1c(C)[nH]c2ccc3c(c12)CN1CCc2cc(OC)ccc2[C@@H]1O3	22%	-3%	>57	2.5µM*
CCCN1C(=O)c2cc(C(=O)NC3CCCCCC3)ccc2C1O (configuration not stated)	4µM*[single pt active]	15%	>57	-4%
CCN1C(=O)[C@H]2[C@H]3[C@H](O)[C@H](O)C/C(=N/O[C@@H]4O[C@@H](COC(C)=O)[C@@H](OC(C)=O)[C@@H](OC(C)=O)[C@H]4OC(C)=O)[C@@H]3CC[C@@H]2C1=O	.	.	.	-9%[8 µM]
CCOC(=O)c1c(-c2ccc(C)o2)csc1NC(=O)CSc1nnnn1-c1ccccc1	13µM*	0%	>57	?
CSc1nc2nc(C)cc(-c3ccccc3)n2n1	12%	-6%	>57	5%
O=C(Oc1ccc(S(=O)(=O)F)cc1F)c1ccccc1Cl	-11%[5.75 µM]	-6%[5.75 µM]	>57	3%[8 µM]
CCn1c2ccccc2c2nnc(SCCCn3c(=O)[nH]c4ccccc43)nc21	28%	-2%	.	7.9µM*
NS(=O)(=O)c1ccc(CCNC(=O)C2CCCN(S(=O)(=O)c3cccnc3)C2)cc1 (configuration not stated)	4µM*[single pt active]	13%	>57	-10%
O=c1cc(-c2ccc(O)c(O)c2)oc2cc(O)cc(O)c12	0.5µM*!	-1%	>26	?
Cc1ccc(S(=O)(=O)C2(C(=O)Nc3cccc(F)c3)CC2)cc1	4µM*[single pt active]	11%	>57	-14%
C=CCNC(=O)c1cc([N+](=O)[O-])cc2c(=O)[nH]c(Nc3ccc(Cl)c(Cl)c3)nc12	.	.	.	-4%
C(=NC1CCCCC1)=NC1CCCCC1	-12%	12%	.	4µM*
COc1ccc(-c2noc(-c3cc(C)cc(C)c3)n2)cc1OC	1.3µM*[single pt active]	8%	>57	-25%
CN(C)Cc1cc(C(C)(C)C)cc(CNC2CCCCC2)c1O	7%[5.75 µM]	-3%[5.75 µM]	>57	?
COc1ccc(S(=O)(=O)Cc2ccc(C(=O)N3CCCC3)o2)cc1	3.2µM*[single pt active]	9%	>57	0%
COc1ccc2cc(C(=O)Nc3c(C)n(C)n(-c4ccccc4)c3=O)sc(=O)c2c1OC	2.5µM*[single pt active]	10%	>57	-6%
COC(=O)c1ccc2c(c1)N(Cc1cc(C)ccc1C)C(=O)c1ccccc1S2=O (configuration not stated)	4µM*[single pt active]	13%	>57	-5%
CCCS(=O)(=O)c1nnnn1-c1cccc(OC)c1	-8%	-7%	>57	3.2µM*
CCCNC(=O)c1noc2c1CCc1ccccc1-2	3.2µM*[single pt active]	14%	>57	-6%
O=C(Nc1ccc([N+](=O)[O-])cc1Cl)c1cc(Cl)ccc1O	-2%[12.8 µM]	-1%[12.8 µM]	>57	0.25µM*
Nc1nc(-c2ccco2)nc(N2CCCCC2)n1	0%	2%	>57	10%
O=C(NCCc1c[nH]c2ccccc12)c1c(Cl)nc2sccn12	13µM*	-3%	>57	9%
CCOC(=O)CS(=O)(=O)c1nc(-c2ccccc2)cc(C(F)(F)F)n1	-3%	-8%	>57	3.2µM*
